# Assay outcomes: PubChem, National Center for Advancing Translational Sciences (NCATS)
# NPSR antagonist: qHTS Assay for Antagonists of the Neuropeptide S Receptor: cAMP Signal Transduction. 220,000 compounds, 1% hits. Potency, µM (titrated, usually from 38.3 µM), inactives show at the highest dose activity change, negative = inhibition, actives largely listed as inhibitors. CHO-NPSR cells, cAMP TR-FRET, antagonist mode; also: % is scaled to controls: 0 for no effect and ±100 for the full control effect; nearly all actives have a fitted effect of over 50% in size
# Target sequence (Q6W5P4 whole entry, looked up): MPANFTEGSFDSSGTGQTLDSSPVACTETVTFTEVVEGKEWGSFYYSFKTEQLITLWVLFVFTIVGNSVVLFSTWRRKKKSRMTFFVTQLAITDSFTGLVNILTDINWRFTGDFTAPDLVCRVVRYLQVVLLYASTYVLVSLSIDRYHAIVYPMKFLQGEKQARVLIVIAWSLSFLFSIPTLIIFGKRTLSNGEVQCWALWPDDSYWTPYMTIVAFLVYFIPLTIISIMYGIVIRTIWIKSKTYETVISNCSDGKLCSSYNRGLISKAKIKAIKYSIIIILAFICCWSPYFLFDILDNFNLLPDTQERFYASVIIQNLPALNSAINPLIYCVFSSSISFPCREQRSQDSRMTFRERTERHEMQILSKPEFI
# HTT aggregate: qHTS Multiplex Assay to Identify Dual Action Probes in a Cell Model of Huntington: Aggregate Formation (GFP); 220,000 compounds, 1.1% hits; Potency, µM (doses to about 46.1 µM), inactives show top-dose activity change, negative = inhibition, usual class: inhibitors; PC12 HttQ103-GFP aggregates, Acumen cytometry, 40 h; AID 1688, 2009; also: % is scaled to controls: 0 for no effect and ±100 for the full control effect; nearly all actives have a fitted effect of over 60% in size
#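 Compounds (qHTS titration) were added to PC12 cells expressing an ecdysone-driven HTT exon 1 Q103–GFP fusion after induction with 100 nM tebufenozide. Aggregate formation was measured as GFP objects in cell lysates.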
# AT treatment: qHTS Assay for Identifying a Potential Treatment of Ataxia-Telangiectasia; F2112 A-T fibroblasts, KAP-1 phosphorylation AlphaLISA; neocarzinostatin DNA damage 30 min before lysis; Potency, µM (doses to about 57.5 µM), without a hit: at the top dose activation, hits mostly activators; 320,000 compounds, 0.19% hits; also: % of control where 0% means no effect; nearly all actives have a fitted effect of over 45% in size
#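 ATM-like activity read as KAP-1 phosphorylation via AlphaLISA donor/acceptor antibody pairs after lysis and 6 hr at 25C. Cells were ATM-null patient fibroblasts (F2112, hTERT), dosed 60 min, then exposed to the DSB inducer NCS for 30 min.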
# HTT ATP protect: qHTS Multiplex Assay to Identify Dual Action Probes in a Cell Model of Huntington: Cytoprotection (ATP); Potency, µM (highest dose often 56.4 µM), for inactives: cytoprotection (ATP increase), usual class: activators; AID 1471, 2008; 230,000 compounds, 0.14% hits; PC12 HTT-Q103 induced, cytoprotection, ATP luminescence, 40 h; also: % of control where 0% means no effect; nearly all actives have a fitted effect of over 45% in size
#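 Huntington model: PC12 line, ecdysone-inducible HTTQ103 exon1–GFP, tebufenozide 100 nM. Test articles in a dose series. Endpoint luminescence from cellular ATP.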
# mIDH1 inhibitor: qHTS for Inhibitors of mutant isocitrate dehydrogenase 1 (IDH1): qHTS | AID 602179, 2012 | 390,000 compounds, 0.093% hits | IDH1-R132H enzyme, NADPH consumption, diaphorase/resazurin fluorescence | Potency, µM (highest dose often 76.6 µM), inactives show at the highest dose activity change, negative = inhibition, usual class: inhibitors | Isocitrate dehydrogenase [NADP] cytoplasmic (Homo sapiens), O75874; also: % is scaled to controls: 0 for no effect and ±100 for the full control effect; nearly all actives have a fitted effect of over 65% in size
# Target sequence (O75874 whole entry R132H, stated change not applied): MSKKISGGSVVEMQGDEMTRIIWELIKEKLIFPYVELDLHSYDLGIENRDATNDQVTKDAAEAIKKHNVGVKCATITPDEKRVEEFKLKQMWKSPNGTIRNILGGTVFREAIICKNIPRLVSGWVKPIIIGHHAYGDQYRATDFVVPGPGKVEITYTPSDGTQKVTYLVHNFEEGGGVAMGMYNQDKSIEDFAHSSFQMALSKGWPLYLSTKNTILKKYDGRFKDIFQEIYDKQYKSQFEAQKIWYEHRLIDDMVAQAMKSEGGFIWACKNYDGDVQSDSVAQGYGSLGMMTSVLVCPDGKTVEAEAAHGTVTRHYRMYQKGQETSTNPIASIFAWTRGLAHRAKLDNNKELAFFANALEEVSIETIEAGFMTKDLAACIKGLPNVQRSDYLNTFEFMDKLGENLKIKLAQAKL
#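 IDH1-R132H (0.5 ug/mL) preincubated 30 min with compound, then NADPH (0.016 mM) and alpha-KG (2 mM) added; 80 min at RT, pH 7.5. Remaining NADPH coupled via diaphorase/resazurin to fluorescence (540/590 nm); concentration-response curves normalized to no-enzyme control.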
# The depositor's hits bear a star; ? = inconclusive; / = no result shown; [ ] = another dose, or the depositor's remark. Shown are actives, neighbours in structure and some others; about 1.1% of the full set was active somewhere. Calls follow the shape of the dose curve; as a rule, active = well fitted curve in the direction sought with a large enough effect; inconclusive = small, poorly fitted or top-dose-only effect, or another doubt; inactive = no such curve, though single readings can be large; an effect the other way counts as inactive or inconclusive. Potency is read from the fitted curve at half-maximal effect.
SMILES,NPSR antagonist,HTT aggregate,AT treatment,HTT ATP protect,mIDH1 inhibitor
COC(=O)c1ccc2c(=O)n(CCN3CCOCC3)c(SCC(=O)c3ccccc3)nc2c1,-1.3%,11.4%[9.22 µM],17.8µM*,2.4%[10 µM],9.8%
CCCCCCCCCCCC[n+]1ccc2ccccc2c1,/,7.08µM*,/,-97.5%,/
NCCCCCc1cnc[nH]1,/,/,/,0.794µM*,/
CCCOC(C(=O)OC1CCN(C)CC1)(c1ccccc1)c1ccccc1,/,-9.7%,/,-25.7%,/
CN1/C(=C\C=N\NC(=O)c2ccccc2Br)C(C)(C)c2ccccc21,-2.6%,11.2µM*,-10.0%,-1.4%[10 µM],-4.8%
Cc1cc2ccc(OC(=O)c3ccc(N=C(N)N)cc3)cc2oc1=O,/,/,/,7.6%[10 µM],/
CCOc1ccc(NC(=O)Nc2ccc3nsnc3c2)cc1,-10.1%,-21.2%,2.3%,-20.1%,7.8%
CC(=O)N1CCc2c(sc3c2c(=O)n(CCc2ccccc2)c(=O)n3Cc2cccc(C)c2)C1,/,/,/,/,-26.0%
Cn1ncc([N+](=O)[O-])c1C(=O)Nc1ccn(Cc2ccccc2F)n1,-1.2%[46.1 µM],7.3%,-2.1%,-0.1%,7.3%
Cc1onc(-c2ccccc2Cl)c1C(=O)Nc1sc2c(c1C#N)CCC2,-8.0%[46.1 µM],11.2µM*,-2.7%,14.1%[10 µM],-4.4%
Cn1c(=O)c2c(SCc3c(F)cccc3Cl)nc(CC(C)(C)C)nc2n(C)c1=O,10µM*,-14.1%,-27.7%,-17.2%[10 µM],0.7%
COc1ccc(C2/C=C\CN(C(=O)Nc3ccccc3-c3ccccc3)CC(=O)N2Cc2ccc(F)cc2)cc1 (configuration not stated),10µM*,-19.5%[9.22 µM],-27.3%,-14.3%[10 µM],7.5%
Cc1ccc(S(=O)(=O)CC2CSc3nc(N)cc(=O)n32)cc1 (configuration not stated),-18.0%[46.1 µM],7.2%,7.4%,3.4%[0.074 µM],-3.5%
CCc1nn2c(=O)cc(COC(=O)c3ccccc3NC(=O)C3CCCCC3)nc2s1,/,/,/,/,-13.7%
O=C(/C=C/c1ccc(N2CCCCC2)c([N+](=O)[O-])c1)c1ccc(O)cc1,-41.9%,17.8µM*,0.7%,-4.7%[10 µM],-3.3%
CCn1cc(C2=NOC(C(=O)Nc3cccc(C(C)=O)c3)C2)c(C)n1 (configuration not stated),2.9%[46.1 µM],0.794µM*,3.9%,8.2%[10 µM],-1.0%
Nc1c(S(=O)(=O)O)cc(Nc2cccc(S(N)(=O)=O)c2)c2c1C(=O)c1ccccc1C2=O,/,/,/,4.4%[10 µM],/
Cc1cc(C)cc(NC(=O)CN2CCN(c3ccccn3)CC2)c1,/,/,0.8%,/,3.6%
COc1ccc(NC(=O)N2CC[C@@]3(CCCN(C(=O)c4ccncc4)C3)C2)cc1,/,/,/,2.24µM*,/
CCOc1ccc(Nc2nc(NCC3CCCO3)c3ccccc3n2)cc1 (configuration not stated),?,14.1µM*,-4.3%,-35.2%,-2.7%
CC(=O)Oc1ccc2c(c1)Oc1cc(OC(C)=O)ccc1C21OC(=O)c2ccccc21,-16.8%[46.1 µM],0.316µM*,2.4%,14.1%[10 µM],-7.6%
CNC(=S)N(CCc1c(C)[nH]c2ccc(Cl)cc12)Cc1cccnc1,/,/,0.891µM*,/,-3.9%
Cc1cccc(C)c1NC(=S)NCCSc1ccc(Cl)cc1,-36.7%,11.2µM*,8.0%,0.4%,4.3%
O=C(Cn1cc(/C=C\[N+](=O)[O-])c2ccccc21)Nc1ccccc1,12.6µM*,12.8%[9.22 µM],2.2%,8.5%[10 µM],3.8%
COCCOC(=O)c1sc2nc[nH]c(=O)c2c1C,20.2%,?,-0.1%,-19.1%,-12.3%
SMILES,NPSR antagonist,HTT aggregate,AT treatment,HTT ATP protect,mIDH1 inhibitor
CC1CCN(C(=O)CSc2nnc(NC(=O)Nc3ccccc3)s2)CC1,/,/,/,/,7.1%
N=C1/C(=C/c2cccn2Cc2ccc(F)cc2)C(=O)N=C2SC=CN12,7.4%,0.0141µM*,1.1%,-15.2%,0.0%
Cc1nn(-c2ccccn2)c2nc(-c3cccs3)cc(C(=O)NCc3ccco3)c12,?,5.9%[9.22 µM],1.1%,-89.7%,-5.2%
CC(C)OC(=O)CSc1nc(N)c(C#N)c(-c2cccs2)c1C#N,4.5%[46.1 µM],1.3%,-12.6%,19.1%,1.8%
Clc1ccc(-c2c[n+](Cc3ccc(Cl)cc3Cl)c3n2CCCCC3)cc1,?,-3.7%[9.22 µM],9.0%,-46.0%[10 µM],-3.9%
Cc1ccc(NC(=S)NCCSc2ccc(Cl)cc2)cc1,?,?,2.6%,-181.0%,-7.7%
COc1ccc(O)c(/C=N/Nc2nc(Nc3ccccc3)nc(-n3nc(C)cc3C)n2)c1,1.26µM*,?,25.8%,-78.1%[10 µM],0.5%
CN(C)C=Nc1ncc2c3ccccc3n(Cc3ccccc3)c2c1C#N,-22.1%[46.1 µM],-12.2%,1.3%,-15.7%,8.9%
CCOC(=O)c1ccc(NC(=O)C2COc3ccccc3O2)cc1 (configuration not stated),/,/,-1.1%,/,7.3%
COc1ccc(-c2nn(-c3ccccc3)cc2/C=N/NC(=O)c2ccc(Br)o2)cc1,6.31µM*,3.55µM*,10.3%,-40.1%,-3.5%
N#C/C(=C/Nc1ccccc1)c1ccsc1,-20.0%[46.1 µM],12.6µM*,/,-8.1%,0.5%
CCOC(=O)c1nc(-c2ccc(OC)c(OC)c2)no1,9.2%,0.631µM*,1.6%,-76.5%[10 µM],0.0%
Cc1ccc(NC(=O)CSc2nnc(-c3ccccn3)n2C)cc1,-9.9%[46.1 µM],2.82µM*,1.7%,-15.9%,3.3%
CC(C)CCn1c(N)c(S(=O)(=O)c2cccs2)c2nc3ccccc3nc21,?,11.2µM*,13.8%,-11.7%[0.074 µM],-7.1%
O=C(CSc1ccc2ccccc2c1)N1CCN(c2ccc(O)cc2)CC1,-21.6%,8.3%[9.22 µM],25.1µM*,-6.5%[10 µM],5.3%
Cc1cc(C)c(S(=O)(=O)NCCc2sc3nc(-c4ccc(F)cc4)nn3c2C)c(C)c1,/,/,/,/,-7.7%
Clc1ccc(CSc2nnc(-c3ccncc3)o2)cc1,-11.3%[46.1 µM],10µM*,-0.4%,-1.0%,9.3%
O=C(O)Cn1c(=O)oc2cc(S(=O)(=O)NC3CCCCC3)ccc21,/,/,/,-10.2%,/
O=C1CN(C(=O)COc2ccc(Cl)c(Cl)c2)c2ccccc2N1,/,/,-3.7%,/,9.1%
COc1cc(/C=C/c2nc(C#N)c(NC3CCCCC3)o2)cc(OC)c1OC,/,/,/,/,3.3%
CC[C@]12c3[nH]c4cc(CCC(=O)N(C)C)ccc4c3CCN1C(=O)[C@@H](CC(=O)NCCN1CCOCC1)C[C@@H]2C(=O)N1CCN(C(=O)c2ccco2)CC1,/,/,10.6%,/,-4.8%
CC(C)c1ccc(/C=C2\Oc3c(ccc(O)c3CN3CCN(C)CC3)C2=O)cc1,10µM*,4.2%,0.8%,-12.8%,-6.2%
N#CCCn1c(=O)c(-c2ccc(F)cc2)nc2cnc(Oc3cccc(Cl)c3)nc21,/,/,/,3.16µM*,/
Brc1ccc2ncnc(Nc3ccc(N4CCOCC4)cc3)c2c1,-5.7%[46.1 µM],8.91µM*,6.6%,4.6%,7.9%
